The whole screen tested about 340,000 compounds, of which about 1,700 (0.5%) were called active. No stated cut-off is given here; in the data, active means inhibition above about 40%; inactive means the rest. The full list was thinned out, with actives kept by preference.
molecular target: Cysteine protease ATG4B (Homo sapiens) (UniProt Q9Y4P1); experiment: blockers of ATG4B cysteine protease activity – biochemical, fluorescence, uHTS, primary screen (AID 504462); conditions: ATG4B cleavage of LC3-PLA2, NBD-HPC fluorescence, 1 h; at 8.33 µM; stronger effect = higher value
Sequence (Q9Y4P1 whole entry, looked up): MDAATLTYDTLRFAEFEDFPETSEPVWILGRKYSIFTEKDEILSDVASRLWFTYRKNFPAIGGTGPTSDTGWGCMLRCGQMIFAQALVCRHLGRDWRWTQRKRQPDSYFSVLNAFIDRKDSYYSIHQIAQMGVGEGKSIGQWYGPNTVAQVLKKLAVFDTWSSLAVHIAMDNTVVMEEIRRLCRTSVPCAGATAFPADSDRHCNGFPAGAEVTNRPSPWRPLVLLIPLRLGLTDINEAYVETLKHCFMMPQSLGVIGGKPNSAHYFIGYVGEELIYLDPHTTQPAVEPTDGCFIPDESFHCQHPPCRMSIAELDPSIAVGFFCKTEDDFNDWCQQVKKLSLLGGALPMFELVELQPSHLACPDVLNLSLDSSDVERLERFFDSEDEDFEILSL

inhibition, active:
O=C(CSc1nc(-c2ccccc2)cs1)Nc1cccc([N+](=O)[O-])c1 41.4%
NC(=O)Cc1ccc2sc(-c3ccccc3)nc2c1 71.4%
COc1ccc2c(c1)CCc1c(C(=O)N3CCc4ccccc4C3)noc1-2 55.6%
Fc1ccc2[nH]c3c(N4CCN(Cc5ccc6c(c5)OCO6)CC4)ncnc3c2c1 48.4%
Cc1cccc(C2c3[nH]c4ccccc4c3CCN2C(=O)c2cc(-c3cccn3C)n[nH]2)n1 (stereo not drawn) 62.3%
O=C(/C=C/c1ccc(Cl)cc1)N1CCN(c2ccccc2[N+](=O)[O-])CC1 41.9%
CN(C)Cc1ccc(F)cc1Sc1cc(Cl)ccc1Cl 43.6%
COc1cccc(NC(=O)NCc2ccc(F)cc2)c1 46.2%
O=C(Nc1nnc(SCc2ccccc2Cl)s1)c1cccc([N+](=O)[O-])c1 71.7%
CCOc1ccc(-n2c(SC(C)C(=O)OC)nc3c(c2=O)SCC3)cc1 (stereo not drawn) 46.2%
Cc1cccc(C)c1N1CCN(S(=O)(=O)N2CCCCC2)CC1 54.5%
CC(C)(C)C1CCc2c(sc3nc(SCC(N)=O)nc(N)c23)C1 (stereo not drawn) 42.8%
O=C1c2ccccc2C(=O)N1Cc1cc(-c2ccccc2Cl)no1 56.3%
COc1cnc(-c2ccccn2)nc1Oc1ccc(C(C)(C)C)cc1 59.3%

inhibition, inactive:
CC(C)(C)c1ccc(CN2C(=O)c3ccccc3S2(=O)=O)cc1 5.21%
O=C(CSc1ncn[nH]1)Nc1nc(-c2cccc([N+](=O)[O-])c2)cs1 -6.82%
CCOc1ccc(NC(=O)CSc2nc3c(c(=O)n2-c2ccccc2OC)SCC3)cc1 -6.73%
Fc1ccccc1N=C1Nc2cccc3cccc1c23 -6.86%
Cn1cc[n+](C)c1COc1ccc(C=O)cc1 6.27%
Cn1c2c(c(=O)n(C)c1=O)C(c1ccc(O)cc1)Nc1ccccc1O2 (stereo not drawn) -5.48%
Cc1ccc(C2=N/C(=C\c3ccc(OS(=O)(=O)c4ccc(C)cc4)cc3)C(=O)O2)cc1 -3.55%
O=C(Cn1cc(/C=N/NC(=O)c2cccc(C(F)(F)F)c2)c2ccccc21)Nc1ccc(F)cc1 5.83%
CCN1C(=O)/C(=C\N2CCN(c3cccc(Cl)c3)CC2)SC1=S 1.01%
COc1ccc(/C=N/NC(=O)C2CC2)c(OC)c1OC -2.43%
Fc1ccc2c(c1)C(c1cccnc1)=NNC(c1cccs1)=N2 -1.31%
O=C(N/N=C\c1ccc(Br)cc1)c1ccc(Cn2cccn2)o1 -3.61%
CC1Cc2ccccc2N1C1=CC(=O)CC(C)(C)C1 (stereo not drawn) -2.3%
CCc1c(O)cc2n(c1=O)-c1ccccc1C2(C)C -8.25%
Cc1ccc(C)c(NC(=O)C(c2ccccc2)N2CCN(CC(=O)NC3CC3)CC2)c1 (stereo not drawn) 8.15%
CCC(=O)c1cc2c(cc1NC(=O)c1cccs1)OCCO2 -18.9%
Cc1c([N+](=O)[O-])c(N)nn1C -3.74%
CCCCN(C(=O)CSCC(=O)Nc1ccc(OC)cc1)c1c(N)n(CCC)c(=O)[nH]c1=O -1.8%
O=C(O)c1ccccc1/C=N/Nc1ccc(S(=O)(=O)Nc2ccc(Cl)cc2)cc1[N+](=O)[O-] 1.28%
Cc1ccc2[nH]c(=O)c(CC=C(Cl)Cl)c(C)c2c1 -4.78%
CCOC(=O)c1[nH]c2ccccc2c1N=C(C)N(CC)CC -9.79%
CC(=O)Nc1ccc(NC(=O)CSc2nnnn2-c2ccccc2F)cc1 2.29%
CCOCCCn1c(SCC(=O)Nc2cc(OC)ccc2OC)nc2ccccc2c1=O 4.76%
O=C(COc1cc(Cl)c(Cl)cc1Cl)NC(=O)NC1CCCC1 -1.73%
O=C(COC(=O)c1cc(=O)[nH]c2ccccc12)Nc1nc(-c2cccc(Br)c2)cs1 -32.4%
Cn1cccc1C(=O)N1CCc2ccccc2C1 -0.25%
COc1ccc(S(=O)(=O)Nc2cc(C)on2)cc1NC(C)=O -6.89%
NC(=O)C1CCN(C(=O)c2ccc(F)c(S(=O)(=O)N3CCOCC3)c2)CC1 0.71%
O=C(CCn1nnc2ccccc2c1=O)N[C@@H](Cc1c[nH]c2ccccc12)C(=O)O 0.19%
O=C(c1ccco1)N1CCN(CC(=O)N(C2CCCCC2)C2CCS(=O)(=O)C2)CC1 (stereo not drawn) 0.94%
O=C(CN1CCOCC1)Nc1c(-c2ccccc2)c2cc(Br)ccc2[nH]c1=O 3.52%
CC1(C)C/C(=N/Nc2ccc([N+](=O)[O-])cc2[N+](=O)[O-])C(C)(C)O1 0.43%
O=C(Nc1ccccc1Cl)N1CCN(c2ccc3nncn3n2)CC1 -9.87%
COCCCNC(=O)C1CCN(c2ccc(N3CCOCC3)nn2)CC1 -8.6%
Cc1cccc(CC(=O)Nc2c3c(nn2-c2cccc(Cl)c2)CS(=O)C3)c1 (stereo not drawn) -6.51%
CCN(C[C@H]1N[C@@](CC)(C(=O)OC)[C@H]2C(=O)N(Cc3ccccc3)C(=O)[C@@H]12)S(=O)(=O)c1ccc(C(F)(F)F)cc1 1.74%
Nc1c(N(CCCO)C(=O)C2CCCC2)c(=O)[nH]c(=O)n1Cc1ccccc1 2.96%
Cc1nn(CC(=O)Nc2ccc(N(C)C)cc2)c(C)c1[N+](=O)[O-] -1.82%
COc1ccc2c(c1)C(c1cccs1)=NNC(c1cccnc1)=N2 0.69%
CO/N=C/c1ccc(N2CCN(C(=O)c3cccc(Cl)c3)CC2)c([N+](=O)[O-])c1 -0.58%
CCOc1ccc(CC(=O)NCCS(=O)(=O)N2CCN(c3ccccc3)CC2)cc1 -6.99%
CCOn1c(SC(C)C)nc2ccccc2c1=O 7.51%
Nc1c(Cl)cc(-c2csc(N3CCCC3c3nc4cc(Cl)c(Cl)cc4n3CCOCCO)n2)cc1Cl (stereo not drawn) -22.9%
Cn1c(=O)cc(SCC(=O)N2CCCC2)c2cc(Cl)ccc21 -13.1%
